Screening results from PubChem BioAssay.
ELG1 genotox: genotoxicity induction in ELG1-luciferase HEK293T cells. Potency, µM (top dose mostly 46 µM), inactives show at the highest dose activity change, positive = activation, most hits filed as activators. actives 1.3% (n = 330,000). AID 504466. HEK293T ELG1-luciferase reporter, luminescence, 16 h; further: % of control where 0% means no effect; nearly all actives have a fitted effect of over 60% in size
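16 hr compound incubation (37 °C, 5% CO2) of HEK293T cells carrying luciferase-tagged ELG1; luciferase then measured by ONE-Glo luminescence after 30 min at RT.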
SMN2 splice enh: enhancers of SMN2 splice variant expression; HEK293 SMN2-luciferase splicing reporter, luminescence, 30-36 h; AID 1458; actives 2.8% (n = 210,000); Potency, µM (top dose mostly 46.1 µM), without a hit: top-dose activity change, positive = activation, actives largely listed as activators; further: % of control where 0% means no effect; nearly all actives have a fitted effect of over 55% in size
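qHTS luciferase splicing reporter: luminescence rises when SMN2 exon 7 is included in transfected HEK293 cells. Compound exposure lasted 30-36 h at 37C, with 4.5 mM final sodium butyrate as control, followed by a ONE-Glo read.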
Rab9 prom act: Rab9 promoter activation | Potency, µM (titrated, usually from 9.22 µM), without a hit: top-dose activation, negative = inhibition, most hits filed as activators | Huh7 Rab9 promoter-luciferase reporter, luminescence, 24 h | actives 2.8% (n = 320,000); further: % of control where 0% means no effect; nearly all actives have a fitted effect of over 60% in size
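Using Huh7 cells stably transfected with Rab9 promoter–luciferase, compounds were incubated 24 h at 37 °C, 5% CO2; luciferase luminescence was read 10 min after reagent addition.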
FLuc counter: inhibits or activates purified firefly luciferase, miR-21 counter-screen. P08659. purified FLuc, Km substrates, luminescence inhibition. Potency, µM (doses to about 57.5 µM), inactives show top-dose activity change, negative = inhibition, usual class: inhibitors. actives 6.9% (n = 360,000). AID 588342;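 further: plate controls were vehicle for no effect and reference inhibitor for full effect; nearly all actives have a fitted effect of over 55% in size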
Target sequence (P08659 whole entry, looked up): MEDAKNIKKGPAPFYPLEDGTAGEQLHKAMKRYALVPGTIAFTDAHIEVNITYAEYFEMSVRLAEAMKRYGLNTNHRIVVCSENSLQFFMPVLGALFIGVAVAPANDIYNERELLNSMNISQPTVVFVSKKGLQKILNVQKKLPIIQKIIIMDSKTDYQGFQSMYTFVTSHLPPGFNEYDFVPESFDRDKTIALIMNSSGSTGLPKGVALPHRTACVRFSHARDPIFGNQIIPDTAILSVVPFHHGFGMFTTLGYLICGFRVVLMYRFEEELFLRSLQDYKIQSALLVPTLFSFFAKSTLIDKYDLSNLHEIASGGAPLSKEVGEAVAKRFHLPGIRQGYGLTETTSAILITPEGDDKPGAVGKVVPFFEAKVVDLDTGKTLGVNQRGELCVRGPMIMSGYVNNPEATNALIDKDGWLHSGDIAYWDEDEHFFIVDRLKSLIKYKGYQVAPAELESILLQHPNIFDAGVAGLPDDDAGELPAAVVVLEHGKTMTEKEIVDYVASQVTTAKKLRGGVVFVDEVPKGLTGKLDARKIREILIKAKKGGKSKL
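Purified P. pyralis luciferase, 10 nM final, with Km-level 10 uM D-luciferin and 10 uM ATP in 50 mM Tris acetate pH 7.5, 10 mM Mg acetate, 0.01% Tween-20, 0.05% BSA; 6-point qHTS titration about 60 µM downward; luminescence read.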
NPC1 promoter act: activates the NPC1 promoter; Huh7 NPC1 promoter luciferase reporter, 24 h; Potency, µM (doses to about 9.22 µM), without a hit: top-dose activation, usual class: activators; actives 2.4% (n = 320,000); AID 485313; further: % of control where 0% means no effect; nearly all actives have a fitted effect of over 60% in size
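Quantitative HTS used a cell-based reporter: Huh7 cells stably bearing the NPC1 promoter upstream of luciferase were treated with compounds for 24 h, and promoter activation was read as luminescence.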
p53 reactivator: restores transcriptional activity of mutant p53. H1299 p53-A138V BP100-luciferase reporter, luminescence, 24 h. Potency, µM (doses to about 92.2 µM), without a hit: top-dose activity change, positive = activation, hits mostly activators. actives 0.063% (n = 320,000). AID 504706; further: % of control where 0% means no effect; nearly all actives have a fitted effect of over 45% in size
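p53-null H1299 cells stably carrying temperature-sensitive p53-A138V and a BP100-luciferase reporter were pinned with compounds (4-point, 1:5 series) and held 24 hrs at 37 deg C. Luminescence was read 10 min after detection reagent.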
* marks the source's active call; other numbers are inactive results; ? = inconclusive; nt = not tested or not shown; [ ] = remark or other dose. An excerpt weighted towards active compounds, which were near 7.3% of everything screened. The call rests on the fitted dose curve; in most records, active means well fitted curve in the direction sought with a large enough effect; inconclusive means small, poorly fitted or top-dose-only effect, or another doubt; inactive means no such curve, though single readings can be large; an effect the other way counts as inactive or inconclusive. Potency means the concentration at half of the fitted maximal effect.

SMILES | ELG1 genotox | SMN2 splice enh | Rab9 prom act | FLuc counter | NPC1 promoter act | p53 reactivator
COc1ccc2oc(=O)c(C(=O)N3CCN(c4ccc(C)cc4)CC3)cc2c1 | nt | -5% | nt | -1% | nt | nt
CCOc1cccc(NC(=O)/C(C#N)=C/c2cccnc2)c1 | 0% | nt | -1% | 17µM* | -6% | -6%
Cc1ccccc1NC(=O)NCCc1ccc(Cl)cc1 | 1% | 1% | 14% | 1% | -3% | -4%
Cc1ccc(OCC(=O)O)c(-n2nc3ccccc3n2)c1 | 0% | -4% | 2% | 2% | -3% | -1%
Cc1ccc(CNC(=O)CCCn2c(=O)[nH]c3ccc(Br)cc3c2=O)cc1 | nt | 18% | nt | 7% | nt | nt
CCCc1cc(C(=O)Nc2ccc(OC)cc2[N+](=O)[O-])cs1 | 12% | nt | 23% | 12µM* | 22% | nt
CCC(=O)N1N=C(c2ccc(C)o2)CC1c1ccc(N(C)C)cc1 (configuration not stated) | 12% | 27% | 20% | ? | 13% | 8%
CN(C)S(=O)(=O)c1ccc(N2CCCC2)c(C(=O)N2CCN(S(=O)(=O)c3ccccc3F)CC2)c1 | 2% | nt | -4% | 1% | -2% | 1%
CCn1c(Cc2ccccc2)nnc1SCC(=O)c1c(N)n(C2CC2)c(=O)[nH]c1=O | 1% | nt | 0% | 7% | -3% | 3%
Cc1ccc2c(c1)c1c(c(=O)n(-c3cccc(Cl)c3)c(=O)n1CC(=O)NCC1CCCO1)n2C (configuration not stated) | nt | nt | nt | -1% | nt | nt
COc1cccc(C(=O)O/N=C(\N)c2ccc([N+](=O)[O-])cc2)c1 | 17% | -1% | 29% | 2.4µM* | 8% | 1%
N#Cc1ccsc1NC(=O)c1ccc(Cl)c([N+](=O)[O-])c1 | -1% | nt | 9% | 6µM* | -2% | 26%
CCN(CC)c1ccc(C(=O)NNC(=O)CN2C(=O)NC(C)(c3ccccc3)C2=O)cc1 (configuration not stated) | 8% | nt | -2% | 5.4µM* | 2% | 9%
O=C(Nc1ccccc1C(F)(F)F)c1noc2c1CCCCC2 | nt | 11µM* | nt | 2.7µM* | nt | nt
O=C(COC(=O)c1ccccn1)c1cccc(Br)c1 | -1% | nt | -5% | 19µM* | ? | 15%
C(=N\Nc1nc(-c2cccnc2)nc2ccccc12)/c1ccccc1 | -4% | nt | 19% | 1.3µM* | 14% | 0%
CC(=O)c1c(C)[nH]c(C(=O)OCc2ccccc2)c1C | 18µM* | ? | ? | 15µM* | ? | ?
CCOC(=O)c1ccccc1NC(=O)Cn1cc(C(=O)c2cccc(OC)c2)c(=O)c2ccc(C)nc21 | nt | nt | nt | -4% | nt | nt
Cc1cc(C)n2ncc(/C(N)=N/OC(=O)Nc3ccc(Cl)cc3)c2n1 | -6% | nt | -3% | ? | -1% | 3%
CCOC(=O)c1cnn(C(=O)c2ccccc2)c1N | 1% | -8% | 4% | 19µM* | -1% | 6%
Cc1cccc(N2CCN(C(=O)C3CCN(S(=O)(=O)c4cn(C)cn4)CC3)CC2)c1C | nt | nt | nt | -6% | nt | nt
COc1ccc(/C=C/C(=O)c2ccccc2O)cc1 | 16µM* | nt | 24% | 0.27µM* | 19% | ?
CCOC(=O)c1[nH]c(C)c(C(=O)Nc2ccccc2F)c1C | ? | 5µM* | -7% | ? | -26% | ?
O=C(CSc1nnc(-c2ccncc2)o1)Nc1cc(F)ccc1F | ? | nt | 2.8µM* | -22% | 2.8µM* | ?
O=C(Nc1cccc(-c2nc3ncccc3o2)c1)c1ccc(-c2cccc(Cl)c2Cl)o1 | nt | -17% | nt | -11% | nt | nt
SMILES | ELG1 genotox | SMN2 splice enh | Rab9 prom act | FLuc counter | NPC1 promoter act | p53 reactivator
Cc1cc(C)c2cc3c(N)c(C(=O)N4CCc5ccccc5C4)sc3nc2c1 | -1% | 12% | -1% | 0% | 10% | -10%
O=C(NC(=S)Nc1ccc2ncccc2c1)c1ccccc1 | ? | ? | 2.2µM* | ? | 2.8µM* | 5%
COc1ccc(C(=O)COC(=O)c2nn(C)cc2Cl)cc1 | ? | nt | 22% | 17µM* | 24% | 27%
COCC(C)NC(=O)CCc1nnc(C2(c3ccc(Cl)cc3)CCC2)o1 (configuration not stated) | ? | nt | ? | 24µM* | 22% | 12%
COc1ccc2c(Sc3ccccc3)c(C(=O)NCCCN3CCCCC3)[nH]c2c1 | nt | nt | nt | 1% | nt | nt
Cc1cccc(OCCSc2nc3ccccc3n2CC(=O)N2CCOCC2)c1C | nt | nt | nt | -10% | nt | nt
O=C(CCC1N=C2c3ccccc3N=C(SCc3ccc(F)cc3)N2C1=O)NCCc1ccccc1 (configuration not stated) | nt | nt | nt | 2% | nt | nt
CC(C)NC(=O)c1cc(-c2ccc3c(c2)OCO3)on1 | ? | nt | 0.63µM* | 3.8µM* | 0.56µM* | 10%
Cc1cccc(NC(=O)C(NS(=O)(=O)c2ccc3c(c2)oc(=O)n3C)C(C)C)c1 (configuration not stated) | nt | 10% | nt | 3% | nt | nt
Cc1nn(-c2ccccc2)c(N)c1N=Nc1cccc(S(=O)(=O)N2CCOCC2)c1 | -3% | nt | -6% | ? | -8% | 0%
COC(=O)CC1(c2ccccc2)C(=O)c2ccccc2C1=O | 2% | 0% | 0% | 6% | -2% | 3%
O=C(N/N=C/c1ccccc1[N+](=O)[O-])c1ccc2c(c1)OCCO2 | ? | nt | ? | 0.24µM* | 0.63µM* | 8%
COc1ccc(/C=C2\SC(=S)N(CCCC(=O)N3CCCCC3CCO)C2=O)cc1 (configuration not stated) | -14% | nt | -12% | 17µM* | -17% | -13%
CCOC(=O)C1CCN(c2ccc(-c3cccs3)nn2)CC1 | ? | nt | 4% | 0.76µM* | 22% | 26%
Cc1c(CC(=O)O)c(=O)oc2cc3oc4c(c3cc12)CCCC4 | 4% | nt | -2% | 27µM* | 0% | -2%
COc1ccc(OC)c(/C=C/C(=O)Nc2cccc(S(=O)(=O)NC3=NCCCCC3)c2)c1 | -1% | nt | -2% | ? | -2% | -17%
Cc1c2c(=O)n(-c3nc4ccccc4s3)nc-2cc(O)n1Cc1ccccc1 | -1% | nt | -16% | 6.7µM* | -5% | 3%
Cc1cc(-c2nc3ncccc3o2)ccc1NC(=O)c1ccc(Cl)cc1 | nt | 3% | nt | 2% | nt | nt
COC(=O)C1=C(C(=O)OC)[C@@H]2Nc3ccccc3[C@@]23C[C@@H](C(=O)OC)N(S(=O)(=O)c2ccc4c(c2)OCCN4C)C3=N1 | nt | -4%[9.22 µM] | nt | nt | nt | nt
COc1ccc(/C=C2\C(=O)ON=C2c2cccc([N+](=O)[O-])c2)cc1 | 1% | 9% | -3% | 24µM* | -4% | 4%
Cc1ccc(CC2C(=O)N(c3cc(C)ccc3C)C(=O)C2C)cc1 (configuration not stated) | -10% | nt | 1% | 0% | -2% | 8%
COc1ccc(OC)c(NC(=O)Cn2cnc3sc(C)c(S(=O)(=O)N4CCN(c5ccccc5OC)CC4)c3c2=O)c1 | nt | 8% | nt | -1% | nt | nt
CCCCOC(=O)c1ccc(NC(=O)c2nn(C)cc2Br)cc1 | 21% | 9% | 5% | 21µM* | 7% | 2%
O=C(NC1CCCCC1)c1ccc(CS(=O)(=O)Cc2ccccc2F)o1 | 8% | 10µM* | 21% | -3% | 11% | 23%
COc1ccc(/C=C2\SC(=S)N(CCC(=O)N3CCOCC3)C2=O)cc1 | -1% | nt | -15% | ? | -1% | 28%
